Source: PubChem
Rows were chosen to be rich in hits. Some 4% of all compounds tested hit in one or more screens of this group.
FLuc inh: inhibitors of firefly luciferase; P08659; purified firefly luciferase, luminescence, 8 min; Potency, µM (titrated, usually from 57.1 µM), without a hit: at the highest dose activity change, negative = inhibition, hits mostly inhibitors; actives 2.2% (n = 72,000); AID 411; further: on the % scale 0 is the no-effect control and ±100 the full control effect; nearly all actives have a fitted effect of over 40% in size
Target sequence (P08659 whole entry, looked up): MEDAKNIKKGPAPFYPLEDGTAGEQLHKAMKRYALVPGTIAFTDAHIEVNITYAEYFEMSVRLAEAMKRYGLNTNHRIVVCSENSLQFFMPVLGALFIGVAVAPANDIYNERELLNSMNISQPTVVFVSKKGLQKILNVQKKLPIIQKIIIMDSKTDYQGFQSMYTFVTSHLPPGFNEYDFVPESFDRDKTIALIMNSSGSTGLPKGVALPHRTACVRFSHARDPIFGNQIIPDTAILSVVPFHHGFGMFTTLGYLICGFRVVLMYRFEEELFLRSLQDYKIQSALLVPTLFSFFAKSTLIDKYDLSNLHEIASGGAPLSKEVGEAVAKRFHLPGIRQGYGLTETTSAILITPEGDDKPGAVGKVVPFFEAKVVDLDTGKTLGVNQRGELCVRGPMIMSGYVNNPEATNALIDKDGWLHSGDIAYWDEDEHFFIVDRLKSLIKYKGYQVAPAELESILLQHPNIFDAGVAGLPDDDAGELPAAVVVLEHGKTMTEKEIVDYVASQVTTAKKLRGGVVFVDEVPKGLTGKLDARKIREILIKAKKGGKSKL
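Here, luciferase activity is measured as luminescence following an 8 min room-temperature reaction at 10 uM ATP, pH 7.2. Every library sample is titrated.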
Caspase-1 inhib: allosteric or competitive inhibitors of human caspase-1; Caspase-1 enzyme, Ac-WEHD-AFC fluorogenic rate; Potency, µM (doses to about 57.5 µM), for the others: at the top dose activity change, negative = inhibition, usual class: inhibitors; actives 0.03% (n = 75,000); AID 900;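 further: plate controls were vehicle for no effect and no substrate for full effect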
Caspase-7 inhib: blocks human caspase-7 allosterically or competitively; P55210; recombinant caspase-7, Ac-DEVD-AFC fluorescence rate; Potency, µM (titrated, usually from 57.5 µM), for the others: at the highest dose activity change, negative = inhibition, usual class: inhibitors; actives 0.02% (n = 75,000); active means well fitted inhibition curve with a large enough effect in the main read-out, with a control signal flat, not every such curve was filed as active; inconclusive means small, poorly fitted or top-dose-only effect, or a change in a side signal; further: % of control where 0% means no effect
Tau filament bind: binds recombinant human tau filaments. P10636. recombinant tau filaments, thioflavin S fluorescence, 15 h; filaments grown with octadecylsulfate alongside compound. Potency, µM (series often up to 57.1 µM), for inactives: at the top dose activity change, negative = inhibition. actives 2% (n = 71,000). AID 596;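 further: on the % scale 0 is the no-effect control and ±100 the full control effect; actives lower thioflavin S fluorescence by blocking filaments or displacing dye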
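ThS-based fibril read: tau 1 uM final, inducer ODS 30 uM final, 37 C for 15 h, ex 450/em 510 nm.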
Bst PK mod: alters activity of Bacillus stearothermophilus pyruvate kinase; purified pyruvate kinase, luminescence ATP production; ribose 5-phosphate activator present at AC10; Potency, µM; actives 1.2% (n = 51,000); AID 361; in the data active means potency below about 11 µM; inconclusive means mostly about 12 µM to 25 µM;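 the screen sought inhibitors and activators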;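 further: scaled between full activation by ribose 5 phosphate and full inhibition by luteolin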
Starred values were filed as active, the others as inactive; i = inactive; ? = inconclusive; . = not tested or not shown; ! = not confirmed by another sample; [ ] = another dose, or the depositor's remark. Unless noted, the call rests on the fitted dose curve; in most records, active means well fitted curve in the direction sought with a large enough effect; inconclusive means small, poorly fitted or top-dose-only effect, or another doubt; inactive means no such curve, though single readings can be large; an effect the other way counts as inactive or inconclusive. Potency means the concentration at half of the fitted maximal effect.

SMILES	FLuc inh	Caspase-1 inhib	Caspase-7 inhib	Tau filament bind	Bst PK mod
Cc1ccc([C@@H](O)c2cnc(C)n2Cc2ccccc2)cc1	0%[11.4 µM]	-14%[11.5 µM]	1%[11.5 µM]	5%[11.4 µM]	.
Brc1ccc(C2Nc3cccc4cccc(c34)N2)o1	-17%	-8%	-14%	10µM*	.
O=C(/C=C\Nc1ccccn1)c1ccc(Cl)cc1	1.3µM*	?	-29%	5%	.
CCOC(=O)N1CCN(c2c(NCCCN(CC)Cc3ccccc3)c(=O)c2=O)CC1	-2%	3%	-1%	4%	>57
CC(C)=CCNc1ncnc2nc[nH]c12	2%[11.4 µM]	1%[11.5 µM]	-1%[11.5 µM]	4%[11.4 µM]	.
NCC[C@H](N)C(=O)O	4%[11.4 µM]	3%[11.5 µM]	0%[11.5 µM]	3%[11.4 µM]	.
Cn1cccc1C(=O)N1CCC2(CCN(C(=O)Nc3cccc(C#N)c3)CC2)CC1	0%[11.4 µM]	-1%	-2%	11%	.
c1ccc(-c2noc(C34CC5CC(CC(C5)C3)C4)n2)nc1	16µM*	-3%	-2%	2%	.
CCOc1ccc2nc(N3CCC(C(=O)N4CCN(c5ccccn5)CC4)CC3)sc2c1	6.3µM*	-1%	-12%	91%	.
Cc1c(-c2nc(N)nc(Nc3ccccc3)n2)oc2ccccc12	25µM*	-4%	-6%	106%	?
Cn1c(NCc2ccco2)nc2c1c(=O)n(Cc1ccc(Cl)c(Cl)c1)c(=O)n2C	2%[25.5 µM]	.	.	.	1.9*
c1ccc2c(Oc3ccc4c(c3)OCO4)nncc2c1	16µM*	1%	-5%	6%	i
[O-][n+]1c(CN2CCCCC2)nc2cccc3c2c1-c1ccccc1-3	3%[11.4 µM]	-7%[11.5 µM]	-7%[11.5 µM]	0%[11.4 µM]	.
COc1ccccc1-c1cc(NCc2ccccc2)ncn1	2%[2.29 µM]	-4%	-3%	-5%	.
O=c1[nH]cc(CS(=O)(=O)Cc2c[nH]c(=O)[nH]c2=O)c(=O)[nH]1	2%[11.4 µM]	-3%[11.5 µM]	4%[11.5 µM]	0%[11.4 µM]	.
CCO[P@]1(=O)OC[C@@H]2O[C@H](n3cnc4c(N)ncnc43)[C@H](O)[C@@H]2O1	1%[11.4 µM]	3%[11.5 µM]	-3%[11.5 µM]	-1%[11.4 µM]	.
Nc1cc2c(nc3c4ccccc4c(N)cc3[n+]2-c2cccc3ccccc23)c2ccccc12 (tested in a mixture with another compound)	-13%[11.4 µM]	0%[11.5 µM]	-4%[11.5 µM]	0.63µM*	.
CCN(CC)c1cccc(O)c1	.	-6%	-1%	-5%	.
O=C(c1ccccc1)n1c(=S)nc2ccccn21	1.3µM*	.	.	.	2.2*
COc1cc(OC)cc(C(=O)Nn2c(C)nc3ccccc3c2=O)c1	1%	1%	0%	0%	>57
[O-][N+]1=c2ccc(Nc3ccccc3)cc2=NC12CCCCC2	-13%	-1%	-1%	13µM*	.
CCOC(=O)c1nnc2cc(-c3ccc(Br)cc3)nn2c1C	0%	2%	-2%	10µM*	.
CC1(C)CC(Nc2ccc(Nc3ccccc3)cc2)CC(C)(C)N1	4%[11.4 µM]	2%[11.5 µM]	0%[11.5 µM]	1.6µM*	.
COc1ccc2c3c(cccc13)NN=C2C	-21%	?	?	16µM*	.
O=C(COC(=O)c1ccc[nH]c1=O)c1ccc(Cl)s1	-17%	1%	-7%	-3%	>57
SMILES	FLuc inh	Caspase-1 inhib	Caspase-7 inhib	Tau filament bind	Bst PK mod
O=C1CCCC2=C1C(c1ccco1)Nc1ccc3ccccc3c12 (centres undefined)	-3%	.	?	13µM*	.
COc1cc2c(cc1OC)-c1c(OC)c(OC)cc3ccnc(c13)C2=O	0%[11.4 µM]	?	-7%	32µM*	.
CC1(C)Cc2c(sc(NC(=O)c3ccco3)c2C#N)CO1	7.9µM*	-1%	-1%	9%	?
COc1cc(OC)cc(-c2nc3cc(C)ccc3o2)c1	16µM*	-2%	-2%	46%	i
O=C(O)c1[nH]c2c([N+](=O)[O-])cc([N+](=O)[O-])cc2c1C(=O)O	1%[11.4 µM]	1%[11.5 µM]	2%[11.5 µM]	3%[11.4 µM]	.
Cc1noc(C)c1C(=O)N1CCC[C@@]2(CCN(C(c3ccccc3)c3ccccc3)C2)C1	1%[11.4 µM]	-1%	1%	-2%	.
c1csc(-c2nnc(-c3ccc(N4CCOCC4)cc3)o2)c1	3.2µM*	-6%	-2%	28%	?
CCn1c(SCC(=O)O)nnc1-c1cc2c(C)nn(-c3ccccc3)c2s1	25µM*	1%	-1%	30%	i
c1ccc(Nc2nc(-c3ccc4c(c3)OCO4)nc3ccccc23)cc1	-1%[2.29 µM]	-5%	-7%	25µM*	.
COc1ccc(NC(=O)c2oc3ccccc3c2NC(=O)C2CC2)cc1	-8%	-4%	1%	i	>57
CCN1c2ccccc2NC2C1C(C(C)=O)C(=O)N2c1ccc(Cl)cc1 (centres undefined)	0%	-7%	-6%	-29%	.
O=C(CSc1nc2ccccc2o1)c1cc2ccccc2oc1=O	-3%	?	?	25µM*	>57
C=CCn1c(=O)/c(=C/c2ccc(Cl)cc2)s/c1=C(/C#N)c1nnc2n1CCCCC2	-3%	-10%	-7%	16µM*	>57
O=C(Nc1ccccc1)N1CCn2c1nc1ccccc12	-9%	-3%	0%	36%	9.7*
Cc1ccc(-c2cc3c(nn2)-c2ccccc2C3=O)cc1	0.25µM*	-1%	2%	1µM*	.
C=CCOc1ccc(/C=C/C(C)=N\O)cc1	16µM*	0%	2%	-6%	.
CC(=O)OCC(=O)[C@@]1(O)CCC2C3CC(C)C4=CC(=O)C=CC4(C)C3C(O)CC21C (some centres undefined)	.	0%	0%	.	.
O=C(O)c1cc(S(=O)(=O)Nc2cccc(F)c2)ccc1Cl	.	-2%	0%	.	.
Cc1cc2n(n1)C(c1ccc(N(C)C)cc1)Nc1ccccc1-2 (centres undefined)	25µM*	.	?	-6%	?
CC(C)C[C@@H](CC(=O)N[C@@H](CCC(=O)O)CC(=O)O)NC(=O)[C@@H]1CNCC[C@H]1NC(=O)C[C@@H](NC(=O)C[C@H](CO)NC(=O)[C@@H]1CCCC[C@H]1N)C(C)C	.	.	.	-1%	.
CCN(CC)S(=O)(=O)c1ccc(Nc2cc(C)nc3ncnn23)cc1	-2%	3%	-3%	9%	>57
CC(C)n1cc(/C=C(\C#N)S(=O)(=O)c2ccccc2)c2ccccc21	-2%	.	?	7.9µM*	>57
Nc1nc(CSc2ccccn2)nc(Nc2ccccc2)n1	20µM*	0%	0%	0%	.
O=C1C=CC(=Nc2cccc3c(N=C4C=CC(=O)O4)cccc23)O1	-19%[11.4 µM]	3%[11.5 µM]	-2%[11.5 µM]	-2%[11.4 µM]	.
NC(=O)CSc1nc(N)c2c3c(sc2n1)CCCCC3	13µM*	.	.	.	11*
SMILES	FLuc inh	Caspase-1 inhib	Caspase-7 inhib	Tau filament bind	Bst PK mod
CCOc1ccc(N2Cc3ncccc3C2=O)cc1	-29%	0%	-1%	0%	11*
CCOc1ccc(OCc2cccc(C(=O)N3CCCC3)c2)cc1	13µM*	1%	0%	1%	?
Cc1ccc(C)c(N2CCN(C(=O)CCS(=O)(=O)c3cccc4nonc34)CC2)c1	0%	0%	-5%	32µM*	>57
CCn1nnc(NC(=O)c2ccc(-c3ccc(Cl)cc3)o2)n1	-18%	1%	-3%	3%	6.5*
NC(=O)c1ccsc1NC(=O)CSc1ccccc1F	-6%	5%	1%	0%	>11
c1ccc2sc(N3CCN(Cc4ccc5c(c4)OCO5)CC3)nc2c1	0%	-15%	-2%	?	.
CC(C)CO[C@H](c1ccc2c(c1)OCO2)[C@H](C)Br	1%[11.4 µM]	-2%[11.5 µM]	0%[11.5 µM]	-8%[11.4 µM]	.
